Measured values: PubChem BioAssay (NCATS)
Values joined by “and” are separate entries in the source; they are usually repeats but may differ in a detail not shown here. Equal values may be shown once. Inconclusive results are not listed. Active and inactive are the calls of the source. Unless noted, calls come from the whole dose curve; as a rule, active = well fitted curve in the direction sought with a large enough effect; inconclusive = small, poorly fitted or top-dose-only effect, or another doubt; inactive = no such curve, though single readings can be large; an effect the other way counts as inactive or inconclusive.

Key:
[1] = Cell Viability - Jurkat (AID 426;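 active = dose-dependent loss of cell ATP signal giving a full or clear fitted curve, ranked by lower potency value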; note: potency is the fitted concentration of half-maximal effect); conditions: qHTS
Outline: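 Jurkat (clone E6-1, human T-cell leukemia) cells, 5000/well in complete medium, were exposed to compound for 40 hr at 37 °C. Viability was read as intracellular ATP by CellTiter-Glo luminescence; AC50 came from Hill fits of concentration-response data.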

[2] = target: Mitogen-activated protein kinase 10 (Mus musculus) (UniProt Q61831); experiment: JNK3 AlphaScreen Assay (AID 530; active = well fitted curve in either direction with a large enough effect, not every such curve was filed as active;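 note: kinase came from lysate of stimulated human HepG2 cells; signal reports phosphorylation of biotinylated GST-cJun 1-79 at Ser73 with 10 µM ATP; % is set by controls: 0 for no effect and ±100 for the full control effect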); conditions: JNK3 lysate, c-Jun phosphorylation; series mostly up to 11.4 µM
Outline: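 JNK3 came from HepG2 lysates pre-activated with IL-1beta and TNF-alpha and phosphorylated biotinylated GST-cJun (1-79) at 10 uM ATP, pH 7.6, room temperature. Compounds were titrated. AlphaScreen signal used anti-phospho-cJun (Ser73) antibody.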

[3] = Cell Viability - NIH 3T3 (AID 541); conditions: NIH 3T3 cell viability, qHTS; activity change, negative = cytotoxicity: at 92.2 µM (top of the series);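 note: plate controls were DMSO alone for no effect and tamoxifen positive control for full effect; nearly all actives have a fitted effect of over 25% in size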
Outline: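 NIH 3T3 mouse embryo fibroblasts (1000 cells/well) were plated in complete medium and treated with compound for 40 hr at 37 °C. Viability was read as intracellular ATP by CellTiter-Glo luminescence; AC50 values came from Hill-equation fits of concentration-response data.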

[4] = Cell Viability - LYMP2-025 (AID 976); conditions: LYMP2-025 lymphoblastoid cell viability; series mostly up to 92.2 µM;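 note: plate controls were DMSO only for no effect and tetraoctylammonium bromide control for full effect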
Outline: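 Human lymphoblastoid LYMP2-025 cells (2500/well) were pre-incubated 5 hr at 37 C, then treated with compounds for 24 hr at 37 C in complete medium. Viability was read as intracellular ATP by CellTiter-Glo luminescence; AC50 from Hill fits.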

[5] = target: Vitamin D3 receptor (Homo sapiens) (UniProt P11473); experiment: qHTS assay for small molecule antagonists of vitamin D receptor signaling (AID 588541; calls by dose curve;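 note: receptor activated by calcitriol during compound treatment; % is set by controls: 0 for no effect and ±100 for the full control effect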); conditions: HEK293T VDR-UAS-bla, beta-lactamase ratio, antagonist mode; series mostly up to 76.7 µM
Outline: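 VDR-UAS-bla HEK293T cells (2000/well, 2% charcoal-stripped FBS) were treated with titrated compounds plus 1-alpha,25-dihydroxyvitamin D3 (50 nM or 3 nM final) for 16 h at 37 C. CCF4 beta-lactamase fluorescence was read; Hill fits gave IC50.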

[6] = target: Retinoic acid receptor RXR-alpha (Homo sapiens) (UniProt P19793); experiment: qHTS assay for small molecule antagonists of retinoid X receptor alpha signaling (AID 588546; active = well fitted inhibition curve with a large enough effect in the signal ratio, with a control signal flat, not every such curve was filed as active; the % refers to the signal ratio;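 note: cells stimulated with 9-cis-retinoic acid as agonist; % is set by controls: 0 for no effect and ±100 for the full control effect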); conditions: HEK293T RXRa-UAS-bla, beta-lactamase ratio, antagonist mode
Outline: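 Beta-lactamase reporter inhibition, read as CCF4 fluorescence ratio (ex 405, em 460/530 nm) after 2 h at RT. HEK293T UAS-bla cells, 2500/well, were stimulated with 9-cis-RA at 500 or 100 nM final alongside test compound for 18 h at 37 C.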

[7] = target: Thyroid hormone receptor beta (Homo sapiens) (UniProt P10828); experiment: qHTS assay for small molecule antagonists of thyroid hormone receptor beta signaling (AID 588547; active = well fitted inhibition curve with a large enough effect in the signal ratio, with a control signal flat, not every such curve was filed as active; the % refers to the signal ratio;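 note: cells stimulated with 0.4 nM T3 agonist during compound exposure; % is set by controls: 0 for no effect and ±100 for the full control effect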); conditions: TR-UAS-bla HEK293, beta-lactamase ratio, antagonist mode, 18 h
Outline: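 TR-UAS-bla GripTite HEK293 cells in 2% charcoal/dextran FBS medium were preincubated 4 h at 37 C, given compound (0.59 nM to 92 uM) plus 0.4 nM T3 (final) for 18 h, then CCF4 for 2 h at RT; Hill fit gave IC50.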

[8] = qHTS assay for small molecule activators of the p53 signaling pathway (AID 651743; active = well fitted activation curve with a large enough effect in the signal ratio, not every such curve was filed as active; the % refers to the signal ratio; note: potency is the fitted concentration of half-maximal effect; for activation: % of control where 0% means no effect); conditions: HCT-116 p53RE-bla, beta-lactamase FRET ratio, 16 h; activation: stronger effect = higher value
Outline: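 p53RE-bla HCT-116 cells with a stably integrated beta-lactamase reporter under p53 response elements were plated, rested 5 hours at 37 C/5% CO2, then exposed to compounds in DMSO for 16 hours at 37 C. LiveBLAzer B/G FRET substrate was read after 2 hours at room temperature.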

[9] = Cell Viability - H-4-II-E (AID 543); conditions: H-4-II-E rat hepatoma viability; series mostly up to 92.2 µM; note: % is set by controls: 0 for no effect and ±100 for the full control effect; nearly all actives have a fitted effect of over 35% in size
Outline: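 Rat hepatoma H-4-II-E cells (1500/well) were plated, incubated 5 hr at 37 °C, then exposed to compounds for 40 hr at 37 °C. Cellular ATP was read by CellTiter-Glo luminescence; AC50 came from Hill-equation fits of concentration-response data.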

[10] = MultiTox-Fluor Cytotoxicity Assay - LYMP1-001 - Live Cells (AID 947); conditions: LYMP1-001 lymphoblastoid cells, live-cell protease fluorescence viability; series mostly up to 92.2 µM;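 note: 0% = DMSO only and full inhibition = tetraoctylammonium bromide control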
[11] = Cell Viability - LYMP2-004 (AID 966); conditions: LYMP2-004 lymphoblastoid cell viability, qHTS; series mostly up to 92.2 µM;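 note: plate controls were DMSO only for no effect and tetraoctylammonium bromide control for full effect; nearly all actives have a fitted effect of over 65% in size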
Outline: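 Human lymphoblastoid cells (2500/well) in complete medium were treated with compounds for 24 hr at 37 C, then intracellular ATP was measured by CellTiter-Glo luminescence. AC50 values came from Hill-equation fits of concentration-response data.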

[12] = Cell Viability - LYMP2-021 (AID 974); conditions: LYMP2-021 lymphoblastoid cells viability; series mostly up to 92.2 µM;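 note: compound exposure lasts 24 hours at 37 °C; % is set by controls: 0 for no effect and ±100 for the full control effect; nearly all actives have a fitted effect of over 55% in size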
Outline: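 Human lymphoblastoid cells (2500/well) were preincubated 5 hr at 37 C, then exposed to compounds for 24 hr at 37 C in complete medium. Intracellular ATP was read by CellTiter-Glo luminescence; AC50 came from Hill-equation fits of concentration-response data.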

[13] = Cell Viability - LYMP2-007 (AID 979); conditions: LYMP2-007 lymphoblastoid cell viability; series mostly up to 92.2 µM;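 note: cells exposed to compound for 24 h before reading; 0% = DMSO only and the negative end = 92 µM tetraoctylammonium bromide; nearly all actives have a fitted effect of over 60% in size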
Outline: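 Human lymphoblastoid cells (2500/well) were plated in complete medium, incubated 5 hr at 37 C, then exposed to compounds for 24 hr at 37 C. Intracellular ATP was read by CellTiter-Glo luminescence after 30 min at room temperature; AC50 from Hill fits.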

[14] = Cell Viability - LYMP2-016 (AID 984); conditions: LYMP2-016 lymphoblastoid cell viability, qHTS; series mostly up to 92.2 µM; note: % is set by controls: 0 for no effect and ±100 for the full control effect; nearly all actives have a fitted effect of over 55% in size
Outline: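 Concentration-dependent ATP depletion measured in LYMP2-016 lymphoblastoid cells, 24 h, 37 C; luciferase-based luminescent detection; Hill-equation AC50.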

[15] = Cell Viability - LYMP1-003 - Assay at 40 hr (AID 964); conditions: LYMP1-003 lymphoblastoid viability; series mostly up to 92.2 µM; note: % is set by controls: 0 for no effect and ±100 for the full control effect; nearly all actives have a fitted effect of over 60% in size
Outline: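 Human lymphoblastoid LYMP1-003 cells, 2500/well in complete medium, rested 5 hr at 37 C, then exposed to compounds for 40 hr at 37 C. Viability read as intracellular ATP by CellTiter-Glo luminescence; AC50 from Hill fits of concentration-response data.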

[16] = Cell Viability - LYMP2-018 (AID 985); conditions: LYMP2-018 lymphoblastoid cells, viability (qHTS); series mostly up to 92.2 µM;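 note: compound exposure lasted 24 hr at 37 °C; plate controls were DMSO only for no effect and tetraoctylammonium bromide at 92 µM for full effect; nearly all actives have a fitted effect of over 50% in size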
Outline: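 Human lymphoblastoid cells (2500/well) were pre-incubated 5 hr at 37 C, then exposed to compounds for 24 hr at 37 C in complete medium. Viability was read as intracellular ATP by CellTiter-Glo luminescence; AC50 values came from Hill-equation fits.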

[17] = qHTS assay for small molecule antagonists of peroxisome proliferator-activated receptor delta signaling (AID 588535); conditions: HEK293T PPARd-UAS-bla, beta-lactamase FRET ratio, 18 h; 460 nm channel;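 note: cells co-treated with a PPAR-delta agonist as stimulator during compound exposure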
Outline: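 GeneBLAzer PPAR-delta-UAS-bla HEK293T cells in medium with 2% charcoal/dextran FBS were preincubated 5 hrs at 37 C, then given compounds, incubated 18 hrs at 37 C, and read by CCF4 beta-lactamase fluorescence; IC50 from Hill fits.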

[18] = target: Peroxisome proliferator-activated receptor gamma (Homo sapiens) (UniProt P37231); experiment: qHTS assay for small molecule antagonists of peroxisome proliferator-activated receptor gamma signaling (AID 588537; active = well fitted inhibition curve with a large enough effect in the signal ratio, with a control signal flat, not every such curve was filed as active; the % refers to the signal ratio;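 note: reporter cells co-stimulated with 50 nM rosiglitazone agonist during compound treatment; % of control where 0% means no effect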); conditions: HEK293 PPARg-UAS-bla, beta-lactamase ratio, antagonist mode; series mostly up to 76.8 µM
Outline: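 PPAR-gamma-UAS-bla HEK293 cells (3000/well, 1% charcoal/dextran-stripped FBS) were preincubated 6-6.5 h at 37 C, given titrated compounds, then stimulated with 50 nM rosiglitazone for 16 h. Beta-lactamase activity was read with CCF4 dye; IC50 came from Hill fits.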

[19] = target: Bile acid receptor (Homo sapiens) (UniProt Q96RI1); experiment: qHTS assay for small molecule antagonists of farnesoid X receptor signaling (AID 588526; calls by dose curve; note: % is set by controls: 0 for no effect and ±100 for the full control effect); conditions: HEK293T FXR-UAS-bla, beta-lactamase ratio, antagonist mode; series mostly up to 76.7 µM
Outline: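 Concentration-response titrations were fitted to the Hill equation for half-maximal inhibition and maximal response, with data normalised to 50 uM chenodeoxycholic acid and DMSO control wells. Cells: FXR-UAS-bla HEK293T, dialyzed FBS.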

[20] = Cell Viability - LYMP2-014 (AID 983); conditions: LYMP2-014 lymphoblastoid cells, viability qHTS; series mostly up to 92.2 µM;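 note: plate controls were DMSO only for no effect and 92 µM tetraoctylammonium bromide for full effect; nearly all actives have a fitted effect of over 50% in size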
Outline: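 Human lymphoblastoid cells (2500/well) were pre-incubated 5 hr at 37 C, then exposed to compounds in complete medium for 24 hr at 37 C. Intracellular ATP was read by CellTiter-Glo luminescence after 30 min at room temperature; AC50 from Hill fits.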

Chain of Vitamin D3 receptor (Homo sapiens) (P11473 whole entry, looked up): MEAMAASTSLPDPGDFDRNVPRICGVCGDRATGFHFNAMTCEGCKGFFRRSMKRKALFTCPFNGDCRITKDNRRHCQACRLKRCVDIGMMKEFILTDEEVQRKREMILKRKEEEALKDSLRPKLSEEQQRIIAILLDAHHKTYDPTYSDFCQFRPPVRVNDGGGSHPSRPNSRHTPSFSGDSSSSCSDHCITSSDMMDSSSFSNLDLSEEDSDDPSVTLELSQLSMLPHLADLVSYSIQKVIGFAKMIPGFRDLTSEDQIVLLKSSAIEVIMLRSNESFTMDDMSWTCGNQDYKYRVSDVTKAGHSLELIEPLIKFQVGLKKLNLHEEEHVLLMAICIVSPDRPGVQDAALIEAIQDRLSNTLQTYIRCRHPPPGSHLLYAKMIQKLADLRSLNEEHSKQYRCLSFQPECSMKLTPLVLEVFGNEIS
Chain of Bile acid receptor (Homo sapiens) (Q96RI1 whole entry, looked up): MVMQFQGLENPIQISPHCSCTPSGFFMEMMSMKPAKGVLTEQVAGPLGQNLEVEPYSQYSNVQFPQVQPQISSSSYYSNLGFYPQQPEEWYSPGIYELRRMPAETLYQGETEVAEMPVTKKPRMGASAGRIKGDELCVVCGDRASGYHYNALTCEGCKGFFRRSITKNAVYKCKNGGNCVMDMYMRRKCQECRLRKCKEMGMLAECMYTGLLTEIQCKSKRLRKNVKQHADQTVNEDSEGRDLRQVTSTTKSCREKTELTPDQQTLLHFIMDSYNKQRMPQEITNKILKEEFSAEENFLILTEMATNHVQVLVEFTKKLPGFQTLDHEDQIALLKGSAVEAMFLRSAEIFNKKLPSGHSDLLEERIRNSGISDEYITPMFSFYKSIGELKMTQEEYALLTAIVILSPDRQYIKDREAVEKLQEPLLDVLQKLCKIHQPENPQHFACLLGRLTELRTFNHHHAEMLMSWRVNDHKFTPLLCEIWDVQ
Chain of Thyroid hormone receptor beta (Homo sapiens) (P10828 whole entry, looked up): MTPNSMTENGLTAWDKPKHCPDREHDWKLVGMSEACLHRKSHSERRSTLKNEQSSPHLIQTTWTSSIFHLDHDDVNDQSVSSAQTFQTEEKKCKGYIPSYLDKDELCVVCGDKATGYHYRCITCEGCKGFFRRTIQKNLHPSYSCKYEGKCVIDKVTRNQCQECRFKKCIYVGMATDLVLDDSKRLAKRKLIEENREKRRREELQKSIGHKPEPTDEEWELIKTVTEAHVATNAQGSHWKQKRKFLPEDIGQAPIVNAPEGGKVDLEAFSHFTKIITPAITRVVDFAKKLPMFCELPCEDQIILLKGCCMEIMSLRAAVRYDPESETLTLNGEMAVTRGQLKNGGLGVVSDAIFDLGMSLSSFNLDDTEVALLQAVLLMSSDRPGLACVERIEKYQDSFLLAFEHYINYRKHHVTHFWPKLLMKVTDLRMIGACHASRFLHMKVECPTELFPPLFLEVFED
Chain of Retinoic acid receptor RXR-alpha (Homo sapiens) (P19793 whole entry, looked up): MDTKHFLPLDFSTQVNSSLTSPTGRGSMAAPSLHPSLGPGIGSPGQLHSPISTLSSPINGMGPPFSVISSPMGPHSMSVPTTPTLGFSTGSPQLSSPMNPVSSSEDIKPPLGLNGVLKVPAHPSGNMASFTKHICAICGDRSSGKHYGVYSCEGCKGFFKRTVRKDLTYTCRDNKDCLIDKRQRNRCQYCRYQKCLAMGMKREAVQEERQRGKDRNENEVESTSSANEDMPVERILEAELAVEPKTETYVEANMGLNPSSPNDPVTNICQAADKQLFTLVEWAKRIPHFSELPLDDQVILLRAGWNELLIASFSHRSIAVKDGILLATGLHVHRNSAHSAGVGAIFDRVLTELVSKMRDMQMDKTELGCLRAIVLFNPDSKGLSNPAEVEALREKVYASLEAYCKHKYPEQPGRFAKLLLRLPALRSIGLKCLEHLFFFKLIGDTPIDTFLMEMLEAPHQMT
Chain of Peroxisome proliferator-activated receptor gamma (Homo sapiens) (P37231 whole entry, looked up): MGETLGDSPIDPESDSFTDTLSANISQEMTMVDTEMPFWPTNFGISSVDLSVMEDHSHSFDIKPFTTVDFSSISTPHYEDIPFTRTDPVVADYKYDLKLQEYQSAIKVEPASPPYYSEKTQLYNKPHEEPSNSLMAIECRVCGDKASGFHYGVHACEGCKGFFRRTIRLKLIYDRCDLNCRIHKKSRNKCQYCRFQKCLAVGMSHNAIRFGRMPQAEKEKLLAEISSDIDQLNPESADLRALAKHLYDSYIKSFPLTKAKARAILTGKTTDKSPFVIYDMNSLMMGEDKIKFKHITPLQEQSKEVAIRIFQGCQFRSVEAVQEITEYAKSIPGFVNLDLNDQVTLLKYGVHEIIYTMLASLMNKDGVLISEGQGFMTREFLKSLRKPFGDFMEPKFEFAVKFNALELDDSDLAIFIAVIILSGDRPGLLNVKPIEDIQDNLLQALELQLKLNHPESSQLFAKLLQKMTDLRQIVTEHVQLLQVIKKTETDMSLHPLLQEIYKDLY

Nc1ccc(-c2ccc(N)c(O)c2)cc1O
active: Potency [1] 32.3 µM | activity change, negative = cytotoxicity [3] -88.2%
inactive: Potency [2] | Potency [4] | Potency [5] | max response [6] -12% | activity change % (negative = inhibition) [7] -12.5% | activation [8] 2.61%

O=c1[nH]ncc2ccccc12
inactive: Potency [1] > 92 µM | Potency [9] | Potency [10] | Potency [11] | Potency [12] | Potency [4] | Potency [13] | Potency [14] | Potency [5] | activity change % (negative = inhibition) [7] -18.2%
active: activity change, negative = cytotoxicity [3] -142%

Oc1ccc(O)c2c(O)cccc12
inactive: Potency [2] | activity change, negative = cytotoxicity [3] -29% | Potency [10] | Potency [15] | Potency [4] | activity change % (negative = inhibition) [7] -24.9%
active: Potency [1] 30 µM

O=C(OCc1ccccc1)c1ccccc1O
2.34% and -10.8%: max response [17]
inactive: Potency [1] > 92 µM | activity change, negative = cytotoxicity [3] -9.56% | Potency [9] | Potency [10] | Potency [11] | Potency [12] | Potency [14] | Potency [16] | Potency [5] | activation [8] 1.07% and -2.52%

CCN(CC)c1ccc2c(C)cc(=O)oc2c1
inactive: Potency [1] > 92 µM | Potency [10] | Potency [15] | Potency [12] | Potency [4] | Potency [13] | Potency [18]
active: Potency [8] 39.8 µM

COc1ccc([N+](=O)[O-])cc1N
74.5% and 5.37%: max response [17]
inactive: Potency [1] > 92 µM | Potency [2] | Potency [15] | Potency [12] | Potency [4] | Potency [13] | Potency [16] | Potency [19] | Potency [5] | max response [6] 4.59% and -0.147% | activation [8] -2.91% and -2.52%

C[Si](C)(C)Cl
inactive: Potency [1] > 92 µM | activity change, negative = cytotoxicity [3] -21.3% | Potency [15] | Potency [12] | Potency [13] | Potency [20] | Potency [14] | Potency [19] | max response [6] 16.7%

CCCC(=O)OC(=O)CCC
inactive: Potency [1] > 92 µM | Potency [2] | Potency [10] | Potency [4] | Potency [13] | Potency [18] | activation [8] 0.746% and 0.239%
16.1% and 21.1%: max response [17]

c1c[nH]cn1
30.3%: max response [17]
inactive: Potency [1] > 92 µM | Potency [9] | Potency [15] | Potency [11] | Potency [20] | Potency [5] | max response [6] -1.89% | activity change % (negative = inhibition) [7] -11.5%

NC(=O)c1ccc([N+](=O)[O-])cc1
16.9%: max response [17]
inactive: Potency [1] > 92 µM | activity change, negative = cytotoxicity [3] -5.57% | Potency [9] | Potency [15] | Potency [12] | Potency [4] | Potency [13] | Potency [20] | Potency [14] | Potency [16] | Potency [5] | max response [6] -5.31% | activity change % (negative = inhibition) [7] -17.4% | activation [8] -4.76%

CCc1ccc(C(c2ccc(CC)cc2)C(Cl)Cl)cc1
inactive: Potency [1] > 92 µM | activity change, negative = cytotoxicity [3] -11.4% | Potency [15] | Potency [11] | Potency [12] | Potency [13] | Potency [14] | activity change % (negative = inhibition) [7] 13.5%
